The values below come from PubChem BioAssay (NCATS).

Structures are written as SMILES. Several values for one entry are separate records, joined by “and”; a condition that tells them apart may be missing. Equal entries are not always repeated. Inconclusive results are not listed. Activity calls are given as the source filed them. Calls come from the whole dose curve.
Potency is the fitted concentration of half-maximal effect.

This test can be described thus: Primary qHTS to identify inhibitors of SARS-CoV-2 cell entry (AID 1645846). Note: nearly all actives have a fitted effect of over 45% in size. The note with it: SARS-CoV-2 pseudovirus cell entry assay, luminescence; activity change, negative = inhibition: at 57.1 µM (top of the series) unless noted; series mostly up to 57.1 µM. The source says: Assay Provider: Wei Zheng, Ph.D.
National Center for Advancing Translational Sciences, National Institute of Health, Rockville, MD.
SARS-CoV-2 spike protein, within the viral envelope, mediates viral attachment and infection of host cells. The SARS-CoV-2 spike protein specifically binds to the host receptor ACE2 (Angiotensin-converting enzyme 2). This interaction promotes endocytosis of the viral particle, additional events lead to viral-host cell membrane fusion and release of the viral contents, allowing viral replication.
While SARS-CoV-2 requires BSL-3 facilities for live virus work, pseudotyped partices (PP) that incorporate SARS-CoV-2 spike proteins without replication elements could facilitate studies on viral entry mechanisms in a BSL-2 setting. This PP cell entry assay could also enable screening of small molecule compound libraries in BSL-2 setting to identify inhibitors of SARS-CoV-2 cell entry.
PROTOCOL TABLE (format as described by Inglese J, Shamu CE and Guy RK. 2007)
SEQUENCE No. (e.g., 1, 2, 3, etc.); […] (e.g., Cells, Incubation, Reagent, etc.); VALUE and DESCRIPTION.
1. Cells. Seed 1500 HEK293-ACE2 cells (Expi293F with stable expression of human ACE2) in 2 uL/well media (DMEM, 10% FBS, 1x L-glutamine, 1x Pen/Strep, 1 ug/ml puromycin) in white 1536-well assay plates (Greiner #782073).
2. Incubation. Incubate at 37C with 5% CO2 overnight (~16 h).
3. Compounds. Dispense 23 nL/well compounds in DMSO via pin transfer.
4. Incubation. Incubate for 1 hr at 37C 5% CO2.
5. Reagent. Dispense 2 uL/well of SARS-CoV-2-S pseudotyped particles. [a] PPs are produced with murine leukemia virus pseudotyping. [b] SARS-CoV-2-S is Wuhan-Hu-1 sequence (BEI #NR-52420) with C-terminal 19 amino acid truncation.
6. Centrifuge. […]
7. Incubation. Incubate at for 48 hr at 37C 5% CO2
8. Centrifuge. Remove supernatant with gentle centrifugation using a Blue Washer (BlueCat Bio).
9. Reagent. Dispense 4 uL/well of Bright-Glo Luciferase detection reagent (Promega #E2620).
10. Incubation. Incubate for 5 min at room temperature.
11. Detection. Read luminescence signal (Viewlux plate reader, PerkinElmer). Data was normalized with wells containing SARS-CoV-2-S PP as 100%, and wells containing bald PP (no fusion protein) as 0%.
As to `CC(=O)Oc1cc2c(s1)CCN(C(C(=O)C1CC1)c1ccccc1F)C2` (stereo not given), the activity change, negative = inhibition was -16.4% and the compound was called inactive.
For `O=c1n(CCCN2CCN(c3cccc(Cl)c3)CC2)nc2ccccn12`, the activity change, negative = inhibition is -23.8%.
On to `COc1cccc2c1C(=O)c1c(O)c3c(c(O)c1C2=O)C[C@@](O)(C(=O)CO)C[C@@H]3O[C@H]1C[C@H](N)[C@H](O)[C@H](C)O1`, for which the activity change, negative = inhibition is -93.7%.
`CC(C)c1c(C(=O)Nc2ccccc2)c(-c2ccccc2)c(-c2ccc(F)cc2)n1CC[C@@H](O)C[C@@H](O)CC(=O)O`: the activity change, negative = inhibition is -13%.
On the same count and under the same terms, for `CCN(CC)C(=O)N[C@@H]1C=C2c3cccc4[nH]cc(c34)C[C@@H]2N(C)C1` the value was 3.33%.
As to `CN(CCOc1ccc(CC2SC(=O)NC2=O)cc1)c1ccccn1` (stereo not given), the activity change, negative = inhibition is -30.2% and the result was inactive.
`CCN1CCN(C(=O)N[C@@H](C(=O)N[C@@H]2C(=O)N3C(C(=O)O)=C(CSc4nnnn4C)CS[C@H]23)c2ccc(O)cc2)C(=O)C1=O`: the Potency result is “inactive”.
For the compound `COc1cc(C(=O)NCc2ccc(OCCN(C)C)cc2)cc(OC)c1OC`, the result was inactive.
Consider `COCCCOc1cc(C[C@@H](C[C@H](N)[C@@H](O)C[C@H](C(=O)NCC(C)(C)C(N)=O)C(C)C)C(C)C)ccc1OC`, for which the compound was called inactive and the activity change, negative = inhibition was -3.02%.
With `CN(C/C=C/C#CC(C)(C)C)Cc1cccc2ccccc12`, the activity change, negative = inhibition was -3.95%.
Consider `Cc1ncc([N+](=O)[O-])n1CCO`, for which the activity change, negative = inhibition was -22%.
On the same count and under the same terms, for `CC(C)(C)NCC(O)c1cc(Cl)c(N)c(Cl)c1` (stereo not given) the value was 0.184%.
Regarding `OCCN1C[C@H](O)[C@@H](O)[C@H](O)[C@H]1CO`, the activity change, negative = inhibition is -28.6% and -30.5%.
On to `Cc1c(OCC(F)(F)F)ccnc1CS(=O)c1nc2ccccc2[nH]1` (stereo not given), for which the call was inactive.
With `O=NN(CCCl)C(=O)NC1CCCCC1`, the activity change, negative = inhibition was -8.29% and the result was inactive.
Turning to `COc1ccccc1OCC(O)CN1CCN(CC(=O)Nc2c(C)cccc2C)CC1` (stereo not given), the activity change, negative = inhibition is 4.5% and -8.51%.
As for `CCOC(=O)[C@H](CCc1ccccc1)N[C@@H](C)C(=O)N1Cc2ccccc2C[C@H]1C(=O)O`, the activity change, negative = inhibition came out at 3.61%.
As to `O[C@@H]1CO[C@H]2[C@@H]1OC[C@@H]2O`, the result was inactive.
As to `CC1=C(C(=O)O)N2C(=O)[C@@H](NC(=O)[C@H](N)c3ccccc3)[C@H]2SC1`, the activity change, negative = inhibition is -1.93%.
Take `CN(C)CCc1c[nH]c2ccc(CS(=O)(=O)N3CCCC3)cc12`: the outcome was inactive and the activity change, negative = inhibition is -5.24%.
As for `COc1ccccc1OCCNCC(O)COc1cccc2[nH]c3ccccc3c12` (stereo not given), the Potency was 22.4 µM (active).
Regarding `C=C(C)[C@H]1Cc2c(ccc3c2O[C@@H]2COc4cc(OC)c(OC)cc4[C@@H]2C3=O)O1`, the activity change, negative = inhibition is -94.7%.
With `COc1nc(N)nc2c1ncn2[C@@H]1O[C@H](CO)[C@@H](O)[C@@H]1O`, the call was inactive.
Regarding `CC(C)(C#N)c1cc(Cn2cncn2)cc(C(C)(C)C#N)c1`, the Potency result was “inactive”.
Turning to `NCCC(O)(P(=O)(O)O)P(=O)(O)O`, the outcome was inactive.
For the compound `CC12CC3CC(C)(C1)CC(N)(C3)C2`, the activity change, negative = inhibition was -26.3% and the call was inactive.
For `N[C@@H]1CONC1=O`, in that order: -2.51% and “inactive”.
Consider `CN(CCOc1ccc(NS(C)(=O)=O)cc1)CCc1ccc(NS(C)(=O)=O)cc1`, for which the activity change, negative = inhibition is 4.03% and 4.22%.
On the same count and under the same terms, for `NCC(CC(=O)O)c1ccc(Cl)cc1` (stereo not given) the value was 0.754% [at 0.702 µM]; for `COc1cc2nc(N3CCN(C(=O)C4CCCO4)CC3)nc(N)c2cc1OC` (stereo not given), -6.28%.
In the case of `CO[C@@H](C(=O)N1Cc2[nH]nc(NC(=O)c3ccc(N4CCN(C)CC4)cc3)c2C1)c1ccccc1`, the activity change, negative = inhibition is -64.7%.
As to `C[C@@H]1C[C@H]2[C@@H]3CCC4=CC(=O)C=C[C@]4(C)[C@@]3(F)[C@@H](O)C[C@]2(C)[C@@]1(O)C(=O)CO`, the Potency result was “inactive”.
Consider `COC(=O)CCc1ccc(OCC(O)CNC(C)C)cc1` (stereo not given), for which the activity change, negative = inhibition is -35%.
